# Bioassay records as filed in PubChem.
# PMP22 txn prim: modulates PMP22 transcription in S16 Schwann cells. Potency, µM (titrated, usually from 57.5 µM), for inactives: at the top dose activity change, negative = inhibition, usual class: inhibitors. hit rate 2% among 43,000. AID 1508649. S16 Pmp22-F2sN Schwann cells, FLuc/NLuc coincidence luminescence, 24 h; active = clear falling dose curves in both reporters; inconclusive = both reporters move, but less clearly or upward; inactive = either reporter flat; the % is the NLuc reporter signal; note: potency is the fitted concentration of half-maximal effect; % is set by controls: 0 for no effect and ±100 for the full control effect
#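 Rat S16 Pmp22-F2sN cells, 500-1,000/well in phenol red-free DMEM + 10% FBS, compound-treated 24 h (37C, 5% CO2). Luminescence: FLuc read, Stop&Glo added, NLuc read.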
# S16 F2sN tox: S16 Schwann cell cytotoxicity; S16 Pmp22-F2sN Schwann cells (luciferase reporters placed in the Pmp22 gene) viability, CellTiter-Glo, 24 h; Potency, µM (top dose mostly 57.5 µM), inactives show at the highest dose activity change, negative = cytotoxicity, usual class: cytotoxic; hit rate 0.48% among 43,000; note: potency is the fitted concentration of half-maximal effect; % is set by controls: 0 for no effect and ±100 for the full control effect; nearly all actives have a fitted effect of over 65% in size
#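 Seed 500-1,000 S16 Pmp22-F2sN cells per well in phenol-red-free DMEM with 10% heat-inactivated FBS; pin-add 23 nL compound; incubate 24 h at 37C; add CellTiter-Glo, wait 15 min protected from light; read luminescence.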
# p53null 32C tox: selectivity test: cytotoxicity in p53 null cells, permissive temperature; H1299-neo p53 null cells, ATP luminescence, 24 h, 32C; Potency, µM (doses to about 46.1 µM), for inactives: at the highest dose activity change, negative = cytotoxicity, hits mostly cytotoxic; hit rate 0.62% among 55,000; AID 903;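 note: potency is the fitted concentration of half-maximal effect; 0% = DMSO only and -100% = full killing by 100 µM tamoxifen; nearly all actives have a fitted effect of over 55% in size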
#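 We seeded p53-null H1299-neo cells, incubated them overnight at 37C, and added compounds across a range up to 46 uM. After 24 hours at 32C, ATP reagent was applied for 20 min at room temperature and luminescence recorded.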
# p53null 39C tox: kills p53 null cells at the nonpermissive temperature. H1299 p53-null (neo) cells, 39C, ATPlite viability, 24 h. Potency, µM (top dose mostly 46.1 µM), for inactives: top-dose activity, negative = cell killing, actives largely listed as cytotoxic. hit rate 0.97% among 55,000. AID 904;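 note: potency is the fitted concentration of half-maximal effect; 0% = DMSO only and -100% = full killing by 100 µM tamoxifen; nearly all actives have a fitted effect of over 50% in size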
#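 Cells seeded at 600/well, 37C overnight. Compound added (up to 46 uM), plates shifted to 39C for 24 hr. ATPlite added, luminescence read after 20 min at room temperature.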
# SKOV3 invasion: blocks SKOV3ip1 adhesion and invasion in omental model; SKOV3ip1-GFP adhesion/invasion on 3D omental model, fluorescence; Potency, µM (top dose mostly 45.8 µM), without a hit: top-dose activity change, negative = inhibition, usual class: inhibitors; hit rate 0.1% among 46,000; AID 1963576;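 note: potency is the fitted concentration of half-maximal effect; plate controls were DMSO wells for no effect and tomatine positive control wells for full effect; nearly all actives have a fitted effect of over 65% in size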
#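 Adhesion/invasion was scored as fixed GFP-labeled SKOV3ip1 cell counts (488/509 nm), normalized to DMSO and tomatine controls. Cancer cells in serum-free medium, with four compound doses (0.36-46 umol/L), sat 2 hr at RT then 16 hr at 37 C on a 48 hr fibroblast/mesothelial/ECM culture.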
# mTORC1 inh: inhibitors of mTORC1 signaling in Tsc2-/- p53-/- MEF cells. Tsc2-/- p53-/- MEF, phospho-rpS6 immunofluorescence/PI, 24 h. Potency, µM (top dose mostly 38.3 µM), for inactives: at the highest dose activity change, negative = inhibition, actives largely listed as inhibitors. hit rate 0.78% among 44,000. AID 493208;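 note: potency is the fitted concentration of half-maximal effect; plate controls were DMSO for no effect and rapamycin for full effect; nearly all actives have a fitted effect of over 50% in size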
#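 Compounds act on Tsc2-/-, p53-/- fibroblasts carrying an empty vector for 24 h before fixation and dual staining for phospho-S6 and DNA (propidium iodide). Values are percentages of cells above a rapamycin-defined pS6/PI threshold.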
# NLuc saturating: NanoLuc enzyme inhibition artifact for PMP22 screen | shares compounds with PMP22 txn prim | AID 1508638 | Secreted NLuc enzyme (filtered S16 cell medium), Nano-Glo luminescence | Potency, µM (top dose mostly 57.5 µM), without a hit: at the top dose activity change, negative = inhibition, hits mostly inhibitors | hit rate 4% among 690; note: potency is the fitted concentration of half-maximal effect; % is set by controls: 0 for no effect and ±100 for the full control effect
# NLuc Km ctr: inhibits NanoLuc under Km conditions, PMP22 counter-screen; Potency, µM (series often up to 57.5 µM), for inactives: top-dose activity change, negative = inhibition, hits mostly inhibitors; shares compounds with PMP22 txn prim; hit rate 5% among 690; AID 1508639; secreted NLuc enzyme, coelenterazine luminescence, Km conditions; note: potency is the fitted concentration of half-maximal effect; % is set by controls: 0 for no effect and ±100 for the full control effect
# FLuc ctr PMP22: firefly luciferase enzyme inhibition artifact for PMP22 screen | shares compounds with PMP22 txn prim | AID 1508640 | purified P. pyralis FLuc, luminescence, 10 min | 690 tested, under 10 active | Potency, µM (titrated, usually from 57.5 µM), inactives show top-dose activity, negative = inhibition, usual class: inhibitors; note: % of control where 0% means no effect
# Target sequence (P08659 whole entry, looked up): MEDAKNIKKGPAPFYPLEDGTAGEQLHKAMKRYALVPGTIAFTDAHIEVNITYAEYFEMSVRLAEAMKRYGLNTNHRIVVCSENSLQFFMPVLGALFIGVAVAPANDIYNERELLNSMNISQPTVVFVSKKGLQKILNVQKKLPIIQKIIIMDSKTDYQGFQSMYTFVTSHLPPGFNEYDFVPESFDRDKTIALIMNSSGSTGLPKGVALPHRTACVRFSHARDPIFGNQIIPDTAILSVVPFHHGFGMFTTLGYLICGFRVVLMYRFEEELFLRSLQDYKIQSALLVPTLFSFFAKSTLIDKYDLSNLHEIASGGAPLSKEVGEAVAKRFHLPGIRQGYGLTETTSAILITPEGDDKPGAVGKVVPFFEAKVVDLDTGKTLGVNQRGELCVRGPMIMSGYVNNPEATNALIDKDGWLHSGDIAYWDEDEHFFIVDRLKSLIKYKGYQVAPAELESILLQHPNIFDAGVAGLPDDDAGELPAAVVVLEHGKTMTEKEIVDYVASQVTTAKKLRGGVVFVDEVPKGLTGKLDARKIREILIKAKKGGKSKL
# S16 F2sN tox cnf: S16 Schwann cell cytotoxicity, confirmatory | AID 1508641 | S16 Schwann cells viability, CellTiter-Glo ATP luminescence, 24 h | hit rate 7% among 690 | Potency, µM (doses to about 57.5 µM), for inactives: top-dose activity change, negative = viability loss, hits mostly cytotoxic | shares compounds with PMP22 txn prim; note: potency is the fitted concentration of half-maximal effect; % is set by controls: 0 for no effect and ±100 for the full control effect
# PMP22 txn cnf: confirmation of modulators of PMP22 gene transcription in S16 cells; AID 1508646; hit rate 22% among 690; shares compounds with PMP22 txn prim; S16 Schwann cells Pmp22-F2sN, dual luciferase, 24 h; Potency, µM (titrated, usually from 57.5 µM), inactives show top-dose activity change, negative = inhibition, most hits filed as inhibitors; active = clear falling dose curves in both reporters; inconclusive = both reporters move, but less clearly or upward; inactive = either reporter flat; the % is the FLuc reporter signal; note: potency is the fitted concentration of half-maximal effect
# An asterisk follows results filed as active; i = inactive; ? = inconclusive; nt = no result shown; [ ] = dose if it differs, or a comment. Hits are enriched below; roughly 3.1% of the tested compounds scored in any of these assays. Unless noted, calls come from the whole dose curve; as a rule, active = well fitted curve in the direction sought with a large enough effect; inconclusive = small, poorly fitted or top-dose-only effect, or another doubt; inactive = no such curve, though single readings can be large; an effect the other way counts as inactive or inconclusive.
SMILES,PMP22 txn prim,S16 F2sN tox,p53null 32C tox,p53null 39C tox,SKOV3 invasion,mTORC1 inh,NLuc saturating,NLuc Km ctr,FLuc ctr PMP22,S16 F2sN tox cnf,PMP22 txn cnf
COc1cc(C2CC(=O)c3c([nH]c(C(=O)OC4CCCCC4)c3C)C2)cc(OC)c1OC (stereo not given),18µM*,?,-18%,2%,?,?,nt,nt,nt,nt,nt
COC(=O)c1nc2n(n1)C(c1cc(OC)ccc1OC)C=C(c1ccc(Br)cc1)N2 (stereo not given),?,?,18%,-3%,?,-17%,nt,nt,nt,nt,nt
COc1ccc(-c2c(C)nn3c(N4CCN(c5ccccc5)CC4)cc(C)nc23)cc1OC,17µM*,-13%,0%,16%,0%,-13%,?,?,-4%,-16%,?
O=C(Nc1nnc(-c2cc(Cl)ccc2Cl)o1)c1ccc2c(c1)OCCO2,-4%,6%,-5%,-41%,7%,?,nt,nt,nt,nt,nt
CCOc1ccn(-c2ccc(F)cc2)c(=O)c1C(=O)Nc1ccc(Oc2ccnc(N)c2Cl)c(F)c1,nt,nt,nt,nt,7%,nt,nt,nt,nt,nt,nt
CNC(=O)c1ccc(N2C(=S)N(c3cnc(C#N)c(C(F)(F)F)c3)C(=O)C23CCC3)cc1F,nt,nt,nt,nt,-6%,nt,nt,nt,nt,nt,nt
Cc1cc(C)cc(-n2c(SCC(=O)Nc3nnc(C)s3)nc3c([nH]c4ccccc43)c2=O)c1,16µM*,14%,-9%,4%,14%,0%,?,?,4%,-5%,?
COC(=O)c1ccc(NC(=O)CSc2nc(=O)n(Cc3ccco3)c3c2CCC3)cc1,8.3µM*,-11%,8%,16%,-6%,-8%,?,?,-14%,-1%,-44%
COc1ccc(S(=O)(=O)NCC(c2ccco2)S(=O)(=O)c2cccs2)cc1C (stereo not given),?,22µM*,15%,-1%,-2%,-1%,nt,nt,nt,nt,nt
Cc1ccc2sc(N(Cc3cccnc3)C(=O)CCOc3ccccc3)nc2c1C,?,1%,-3%,?,8%,6%,nt,nt,nt,nt,nt
CCN1CCN(c2nc3c(S(=O)(=O)c4ccc(C)cc4)nnn3c3ccsc23)CC1,17µM*,-20%,2%,-4%,i,3%,-6%,-17%,0%,9%,-35%
Cc1cnc(CNC(=O)c2c(=O)c3ccc(N4CCCN(C)CC4)nc3n3c2sc2ccccc23)cn1,nt,nt,nt,nt,2%[23.2 µM],nt,nt,nt,nt,nt,nt
CCN(CC)c1cc2c(cc1F)c(=O)c(S(=O)(=O)c1ccc(C)cc1)cn2Cc1ccc(F)cc1,-5%,0%,-4%,6%,-11%,3%,nt,nt,nt,nt,nt
COc1ccccc1-c1nc2c(c(SCC(=O)Nc3ccc(C)c(C)c3)n1)Cc1c(CO)cnc(C)c1O2,17µM*,-25%,4%,-15%,23%,-6%,?,?,-10%,-19%,?
COc1cc(C(=O)Nc2sc3c(c2C#N)CCCC3)c(Br)c(OC)c1OC,13µM*,?,21%,7%,-9%,7%,nt,nt,nt,nt,nt
Cc1ccc(C)c(Nc2nn3c(=O)c4ccc(C(=O)NCCc5ccccc5)cc4nc3s2)c1,13µM*,17%,-9%,-16%,i,1%,?,-2%,-1%,19µM*,11µM*
Cc1ccccc1-c1nc(CN2CCC(C(=O)NC(C)C)CC2)c(C)o1,-5%,-2%,-3%,-15%,1%,-10%,nt,nt,nt,nt,nt
CCOc1ccc(NC(=O)NC(C)c2c(-n3cccc3)sc3c2CCN(CC)C3)cc1 (stereo not given),15µM*,-19%,1%,-5%,i,-9%,?,-20%,4%,-20%,-28%
Cn1c(-c2cccc(Br)c2)cnc1NCc1cccc(F)c1,?,-11%,-24%,-21%,-1%,?,-11%,?,1%,-21%,-27%
CCc1ccccc1NC(=O)CSc1ncc(S(=O)(=O)c2ccccc2)c(N)n1,-18%,18%,-14%,1%,9%,-4%,nt,nt,nt,nt,nt
Clc1ccc(-c2noc3ncnc(NC4CCCCC4)c23)cc1,?,0%,-4%,1%,i,0%,-8%,-1%,-3%,-10%,?
Cc1ccccc1C(C(=O)NC1CCCCC1)N(C(=O)Cn1ccnc1C)c1cccc(F)c1 (stereo not given),nt,nt,nt,nt,4%,nt,nt,nt,nt,nt,nt
CCN(Cc1ccccc1)C(=O)Cn1c(=O)n(-c2ccccc2)c(=O)c2c1c1cc(C)ccc1n2C,18µM*,?,-20%,?,2%,3%,-6%,1%,4%,18%,?
COC(=O)c1c(SCC(=O)Nc2cc(OC)cc(OC)c2)[nH]c2ccc(C)cc2c1=O,-6%,?,?,3.2µM*,-1%,-11%,nt,nt,nt,nt,nt
